Source: the supplement of paper PMC12636033
± gives the standard deviation of the averaged measurements. The full ranking holds about 33,000 sequences; the median of “E-score (rank enrichment, -0.5 to 0.5)” is about -0.0028, and the highest 2% start at about 0.23. The full list was thinned out, with the highest values kept by preference.

What follows are sequences tested on 2Sb-muMax20 (muMax20 with two 1,3-bis(methyl)benzene Cys staples, A13C/A17C and Q88C/A92C, C-terminal Lys) (assay: PBM 8-mer E-score (E-score (rank enrichment, -0.5 to 0.5)); higher = stronger preferential binding).
Description: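 Protein binding microarray (universal PBM chip covering all 10-mers in fixed probe flanks) with chemically synthesized human Max(13-93) bHLH-LZ analogs (not full-length Max) bearing noncanonical residues (hArg, Tha, Aib, Nle at 65) and aromatic Cys staples. Read-out per 8-mer (and its reverse complement): E-score (rank-based enrichment, -0.5 to 0.5) and Z-score of median probe intensity.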

Row | Sequence | PBM 8-mer E-score
1 | CACAACAA | 0.212 ± 0.0096
2 | CTTAACTC | 0.0502 ± 0.01
3 | AGTAATAC | -0.0436 ± 0.038
4 | GGGAATCA | -0.0266 ± 0.031
5 | CCGTGCAC | 0.126 ± 0.009
6 | CGTGTTCC | -0.101 ± 0.093
7 | GTAAACGA | -0.00855 ± 0.0052
8 | GTCGTAAC | 0.00633 ± 0.033
9 | ATACAACG | 0.252 ± 0.027
10 | AACGTTAC | 0.0258 ± 0.019
11 | AACTGTCG | -0.138 ± 0.016
12 | CAAAATTA | 0.108 ± 0.0041
13 | AAGGCAAT | 0.0342 ± 0.0041
14 | AAAAGGCA | 0.0454 ± 0.064
15 | CTATGATA | 0.0532 ± 0.035
16 | AGTGACTG | -0.0977 ± 0.053
17 | AGACCCCA | 0.283 ± 0.011
18 | TCGCGTCA | -0.0876 ± 0.026
19 | ATAACTTA | 0.0822 ± 0.028
20 | CATTAGTA | 0.0235 ± 0.027
21 | AAAGTTTC | -0.0128 ± 0.036
22 | AAATATGA | 0.247 ± 0.032
23 | GTATAAAA | 0.247 ± 0.042
24 | AAATTGCA | 0.0694 ± 0.01
25 | CTGGGATA | -0.0992 ± 0.038
26 | AAAACCCA | 0.145 ± 0.034

Row | Sequence | PBM 8-mer E-score
27 | ATCACAAA | 0.187 ± 0.032
28 | CTACAAAA | 0.0645 ± 0.037
29 | AGCATGCA | 0.3172 ± 0.00083
30 | CGATACGA | -0.06 ± 0.12
31 | TACGAAGA | 0.16 ± 0.034
32 | AGAGTACT | 0.0199 ± 0.063
33 | AAATCTGG | -0.19725 ± 4.2e-05
34 | AAGTTAAC | 0.233 ± 0.052
35 | CATCCCGG | -0.179 ± 0.11
36 | GGCGCGAC | -0.163 ± 0.064
37 | ATAATCAG | 0.198 ± 0.028
38 | AATTATTA | 0.18 ± 0.032
39 | ATGGTAAC | 0.184 ± 0.066
40 | CGATTCCC | 0.142 ± 0.0041
41 | ATACAACC | -0.0388 ± 0.043
42 | ATTCCGCC | 0.107 ± 0.039
43 | CATACAGA | -0.0476 ± 0.0072
44 | AATGGTGG | 0.0724 ± 0.034
45 | CCGTAACC | -0.243 ± 0.07
46 | ATTAAGTG | 0.122 ± 0.011
47 | ACCCCTAT | 0.252 ± 0.081
48 | GAGATGCA | 0.113 ± 0.076
49 | ATTAATTA | 0.263 ± 0.034
50 | AAGTATGA | 0.139 ± 0.069
51 | ACGTGGTA | 0.216 ± 0.024
52 | AACATGCA | 0.203 ± 0.011

Row | Sequence | PBM 8-mer E-score
53 | AATTAGTA | 0.281 ± 0.031
54 | CTATATAA | 0.0927 ± 0.03
55 | ACGCCACA | 0.113 ± 0.019
56 | ACTATATG | 0.143 ± 0.052
57 | GAGACGCA | 0.0251 ± 0.025
58 | CGACGTGA | 0.0209 ± 0.0095
59 | CGAATCAA | 0.2677 ± 0.00054
60 | TACACACA | 0.00095 ± 0.038
61 | ATTCGGAG | -0.0732 ± 0.026
62 | AAGATCTT | 0.257 ± 0.052
63 | ATGAATGA | 0.181 ± 0.035
64 | CGAAGGCC | -0.212 ± 0.015
65 | TTAGCAAA | 0.1884 ± 0.00076
66 | ACGCACAG | -0.146 ± 0.017
67 | AACGTGAC | 0.128 ± 0.0036
68 | GTGCGCAC | 0.157 ± 0.1
69 | CACCTCAA | -0.0623 ± 0.06
70 | AGTGCATC | -0.00688 ± 0.015
71 | CAAATTCC | 0.117 ± 0.042
72 | CTTCGTCC | -0.084 ± 0.06
73 | AACGGTGG | -0.0485 ± 0.0095
74 | CGTCCCTC | -0.107 ± 0.023
75 | GCACAACA | 0.263 ± 0.066
76 | ACGGCTTA | 0.0267 ± 0.027
77 | ACGGATCT | -0.242 ± 0.042
78 | CTGATTAA | 0.0112 ± 0.038

Row | Sequence | PBM 8-mer E-score
79 | AGGTGGGA | 0.13 ± 0.12
80 | ACCATAAC | 0.1 ± 0.012
81 | AAGAGGGC | 0.0019 ± 0.0019
82 | CGACACAA | -0.0479 ± 0.0084
83 | AAAATCTA | 0.00391 ± 0.078
84 | AGTACGTC | 0.257 ± 0.02
85 | AACGAGAA | 0.238 ± 0.04
86 | CTTCAGAC | -0.147 ± 0.0041
87 | ACGGTCAG | -0.313 ± 0.0032
88 | CATAGACA | 0.0657 ± 0.028
89 | CCCATTAA | 0.13 ± 0.0083
90 | AGCGAAGA | -0.0699 ± 0.084
91 | AGAAGATG | -0.0449 ± 0.09
92 | CCACAACA | 0.0344 ± 0.024
93 | CCACGTAG | -0.0491 ± 0.031
94 | TATACAAA | 0.176 ± 0.037
95 | CCCAAGTA | 0.209 ± 0.045
96 | AAGCGCTA | -0.041 ± 0.0066
97 | CCCCCTCA | 0.0422 ± 0.049
98 | CAGCCATC | 0.0539 ± 0.04
99 | AAATATTC | 0.124 ± 0.084
100 | CCTCCCAA | 0.0447 ± 0.088
101 | ATTGGCAA | 0.105 ± 0.047
102 | CACGTGAC | 0.386 ± 0.011
103 | AAAACCAC | 0.121 ± 0.013
104 | GAAATCAC | 0.0559 ± 0.039

Row | Sequence | PBM 8-mer E-score
105 | AGTGGGGG | 0.085 ± 0.077
106 | CACCTGCG | -0.168 ± 0.017
107 | AGGCCCGG | -0.321 ± 0.063
108 | ATGTAGAA | 0.245 ± 0.016
109 | ACACGTGT | 0.396 ± 0.015
110 | ATAGTAAA | 0.233 ± 0.068
111 | CATACAAC | 0.254 ± 0.0055
112 | GCATGTTA | 0.165 ± 0.072
113 | AGTGGGGC | 0.0302 ± 0.058
114 | AACATGTC | 0.11 ± 0.051
115 | GCGTAAAC | 0.0507 ± 0.016
116 | CGATATAG | 0.00229 ± 0.039
117 | ATCGTTGG | -0.105 ± 0.092
118 | TCCGGGAA | -0.184 ± 0.07
119 | AATATACA | 0.264 ± 0.02
120 | AGGAAACA | 0.0889 ± 0.046
121 | GGTTCCAC | -0.0645 ± 0.035
122 | CAGGCAGC | -0.163 ± 0.015
123 | CATAACTA | 0.0553 ± 0.058
124 | CTTGGGCA | 0.0256 ± 0.03
125 | CCACGTTC | 0.0604 ± 0.011
126 | ATTAAGTA | 0.236 ± 0.026
127 | ACACGTGC | 0.409 ± 0.0079
128 | CATTCATA | 0.264 ± 0.046
129 | GTCGAGAC | 0.0609 ± 0.045
130 | AAGGGTCT | 0.00286 ± 0.1

Row | Sequence | PBM 8-mer E-score
131 | GACCCCAA | 0.129 ± 0.058
132 | ACATTGAT | 0.105 ± 0.0059
133 | CTAGGCAA | -0.167 ± 0.047
134 | ACAACACC | 0.257 ± 0.014
135 | GGTTTGTA | 0.0375 ± 0.026
136 | CCTCCGTC | 0.0056 ± 0.021
137 | ACATGTGA | 0.308 ± 0.033
138 | AGATAACC | 0.0753 ± 0.022
139 | ACGAAGAA | 0.2404 ± 0.0017
140 | AGTCCTCA | -0.113 ± 0.048
141 | ATATAAAT | 0.2095 ± 0.00022
142 | ATGCATCA | 0.332 ± 0.0056
143 | GTCGCGAC | 0.291 ± 0.0036
144 | AGTATAAC | -0.0733 ± 0.029
145 | TCCACAGA | -0.0264 ± 0.053
146 | CCACGCGG | 0.323 ± 0.026
147 | GCCCCAAA | 0.117 ± 0.0026
148 | ACTATAGA | 0.118 ± 0.11
149 | CCCCCACC | -0.264 ± 0.062
150 | ATATTTAA | 0.256 ± 0.024
151 | AGCGTATG | 0.0491 ± 0.018
152 | AGGGTCCC | -0.337 ± 0.0037
153 | AAAGCTGC | 0.108 ± 0.027
154 | CTGTTTCC | -0.0107 ± 0.033
155 | GCGCTGAC | 0.0819 ± 0.0047
156 | ACCGCCGG | -0.212 ± 0.076

Row | Sequence | PBM 8-mer E-score
157 | CCACCCCC | -0.0738 ± 0.041
158 | CGGCGGGC | -0.184 ± 0.073
159 | CCGACGGC | -0.2 ± 0.038
160 | AATGTAAA | 0.211 ± 0.015
161 | GGACACAA | 0.238 ± 0.045
162 | GAATCTAC | 0.0758 ± 0.0052
163 | ACGTAGGC | -0.161 ± 0.069
164 | GTCAATAA | 0.075 ± 0.025
165 | TGGTGTAA | 0.249 ± 0.037
166 | TACAAACA | -0.0196 ± 0.043
167 | AATTAGCT | 0.164 ± 0.022
168 | AGCGAAAA | 0.212 ± 0.006
169 | CGTTGCTA | 0.237 ± 0.019
170 | AATAGCAC | 0.0775 ± 0.071
171 | TAGGTATA | 0.138 ± 0.011
172 | CCTATAGG | 0.0292 ± 0.035
173 | CACACATA | 0.00584 ± 0.1
174 | GGCTGTGA | -0.181 ± 0.072
175 | AGTACGTA | 0.183 ± 0.018
176 | TATAATCA | 0.263 ± 0.0093
